Screening results (PubChem BioAssay)
Pf Dd2 growth – qHTS Primary assay for Inhibitors of Plasmodium falciparum Dd2 growth in vitro. Potency, µM (series often up to 28.9 µM), for the others: at the top dose activity, negative = inhibition, hits mostly inhibitors. 120,000 tested, 4.3% active. P. falciparum Dd2 growth, SYBR Green, 72 h; active = well fitted inhibition curve with a large enough effect;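 note: plate controls were DMSO vehicle for no effect and reference drug for full effect; nearly all actives have a fitted effect of over 65% in size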
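Infected erythrocytes (Dd2, 0.3% parasitemia, 2.5% hematocrit final) are added to compound in RPMI-1640/Albumax II medium, grown 72 h at 37C in low oxygen, then lysed with saponin/Triton-X containing SYBR Green and read by fluorescence.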
An asterisk follows results filed as active; i = inactive; ! = not active in a repeat; [ ] = dose if it differs, or a comment. The entries come from a sample that favours hits as a whole. Potency is the fitted concentration of half-maximal effect.

SMILES | Pf Dd2 growth
Cc1cn2nc(C(=O)N3CCC(C(=O)NC4CCC(C)CC4)CC3)cc2c(=O)[nH]1 (stereo not given) | 21%
Cc1cccc(N2C(=O)CSC23C(=O)N(C)c2ccccc23)c1 (stereo not given) | i
Cc1occc1C(=O)N1C[C@@H](C(=O)O)C[C@H](C(=O)NCc2ccccn2)C1 | -16%
CC(C)NC(=O)C(C)[C@@H]1CC[C@@]2(C)CC[C@H](NC(=O)CC(C)(C)C)[C@@H](C)[C@@H]2[C@H]1O (stereo not given in full) | 6.3µM*
NS(=O)(=O)c1ccc(CCNc2nc3c(-c4cccc(F)c4)nnn3c3ccc(Cl)cc23)cc1 | 11µM*
CC(=O)N1CCC(C(=O)N2CCN(Cc3ccccc3)CC(O)C2)CC1 (stereo not given) | 6%
O=C(c1cn(Cc2ccc(Cl)cc2)nn1)N1CCCC(OCc2cccnc2)C1 (stereo not given) | -6%
Cc1cc(C)cc(NC(=O)C2CCN(c3cc(C(F)(F)F)nc(C)n3)CC2)c1 | -14%
COc1ccc(N2CCN(S(=O)(=O)c3ccc(-c4ccno4)cc3OC)CC2)cc1 | 54%
CCCN1CCCC12Cc1ccccc1CN(C(=O)CCCC(=O)O)C2 (stereo not given) | -20%
CCCCn1cc(S(=O)(=O)c2ccc(C)cc2)c(=O)c2cc(F)c(N3CCCCC3)cc21 | -7%
COc1ccc(-c2coc3c2c(C)cc2oc(=O)c(C)c(C)c23)cc1 | -18%
O=C(NCC1CN(C(=O)Cc2ccc(OC(F)(F)F)cc2)CC12CN(c1ccccc1)C2)Nc1ccccc1 (stereo not given) | i
Cc1ccc(N2CC(NC(=O)c3cccc(CCC(C)(C)O)c3)CC2=O)cc1 (stereo not given) | -21%
CC(=O)Nc1ccc(C(=O)N2CCC3(CC2)CC(NC(C)=O)c2ccccc23)cc1 (stereo not given) | -1%
CN(CC(=O)N1CCn2nc(Cc3ccccc3)cc2C1)Cc1ccncc1 | 4%
CCN(CC)CCNC(=O)c1cc(-c2ccc(Br)s2)nc2ccccc12 | 11µM*
Cc1ccc(CSc2nc3cccnc3n2Cc2ccc(C(=O)NC3CCCCC3)cc2)cc1 | -16%
CN(C)c1nccnc1OC1CCN(C(=O)CCC(=O)c2ccc(F)cc2)C1 (stereo not given) | 5.6µM*
O=C(N[C@H]1CO[C@H]2[C@@H]1OC[C@@H]2n1cc(-c2ccccn2)nn1)c1ccc(C(F)(F)F)cc1 | 1%
CCC(=O)N1Cc2ccccc2CC2(CCN(CCc3ccc(C)cc3)CC2)C1 | 8.9µM*
COc1cccc(NC(=O)C2CCN(S(=O)(=O)c3ccc4[nH]c5c(c4c3)CCCCC5)CC2)c1 | i
CC(C)N(Cc1ccccc1)Cc1nnc2cc(-c3nc(-c4ccccc4)no3)ccn12 | i
O=C1[C@H]2CN(Cc3ccc(F)cc3Cl)C[C@H]2C(=O)N1CCN1CCc2ccccc2C1 | 4µM*
Cc1ccc(S(=O)(=O)N2CCCC(Cn3c(C)nc4cccnc43)C2)cc1Cl (stereo not given) | 7.1µM*
SMILES | Pf Dd2 growth
CC(=O)c1ccc(NC(=O)N[C@@H]2C=C(C(=O)N[C@H](CC(C)C)C(N)=O)C[C@@H](O)[C@@H]2O)cc1 | 23%
Cc1ncc2c(n1)C[C@@H]1CC[C@H]2N1C(=O)CCCc1ccccc1 | i
CC(C)n1ccnc1CN1CCc2onc(-c3ccc(Cl)cc3)c2C1 | 13µM*
CC(C)[S+](=O)([O-])N1CC2(CN(Cc3ccc(Cl)cc3)C(=O)O2)C1 | 3%[44.1 µM]
Cc1ccc(C)c(N2CCN(CCCNC(=O)c3cnn(-c4ccccc4Cl)c3C3CCN(C(=O)OC(C)(C)C)CC3)CC2)c1 | 2.2µM*
O=S(=O)(NCCc1noc(-c2ccccc2)n1)c1ccc(Cl)cc1 | i
O=C(Cc1ccc(O)cc1)N1Cc2ccccc2CC2(CCN(Cc3ccncc3)C2)C1 (stereo not given) | 7.9µM*
CC(C)C[C@@H]1N[C@H](C(=O)NC2CCC2)Cc2cn(Cc3ccccn3)c3cccc1c23 | 11µM*
COCCNc1ncnc2c1CCN(C(=O)c1cscn1)CC2 | -19%
CCn1cc(S(=O)(=O)N2CCCCC2c2nc(CCOc3ccc(F)cc3)no2)cn1 (stereo not given) | -1%
OCC1CN(C2CCC2)CC12CCN(Cc1cc(F)c(F)c(F)c1)CC2 (stereo not given) | -12%
Cc1ccccc1-c1nn(-c2ccc(F)cc2F)cc1CN1CCC[C@@H]1C(N)=O | -17%
Cn1cnc(C(=O)N2CCCN(S(=O)(=O)c3ccccc3)CCC(=O)NCC2)c1 | -6%
COc1cc(NC(=O)N[C@H]2CO[C@H]3[C@@H]2OC[C@@H]3Nc2nccc(-c3ccc(N(C)C)cc3)n2)cc(OC)c1 | 13µM*
COc1ccc(CCNc2ncnc3c2CN(c2ccc(Cl)cc2)C(=O)N(C)C3)cc1 | -4%
COCC(=O)N1CCCC(C(=O)NCCc2noc(C3CCCC3)n2)C1 (stereo not given) | -14%
O=C(c1ccc(-c2ccc(N3CCCCCC3)nc2)cc1)N1CCCC1 | -10%
COc1ccc(C(=O)NCc2nnc3ccc(-c4ccc(F)cc4)nn23)c(OC)n1 | i
CCn1ncc(CN2CCCCCCN(C)C(=O)[C@@H]3CCC[C@@H]32)c1C | -14%
O=C1CC2(CCN(C(=O)C3(c4ccc(F)cc4)CCOCC3)C2)C(=O)N1 (stereo not given) | -21%
O=[S+]1([O-])NCC2(CCN(Cc3cccc4ccccc34)CC2)Nc2ccccc21 | i
CCOc1ccc(Nc2c(S(=O)(=O)c3ccc(C)cc3)cnc3cc(OC)c(OC)cc23)cc1 | -28%
COc1ccc(C(=O)N[C@@H]2CCC[C@@H]2C(=O)N2CCOCC2)cc1 | 30%
O=C1c2[nH]nc(-c3ccccc3O)c2C(c2ccccc2F)N1Cc1cccnc1 (stereo not given) | 10%
Cn1cc(CNC(=O)C[C@@H]2C[C@H]3O[C@H](CNC(=O)Nc4cccc(Cl)c4)[C@@H](O)[C@H]3O2)cn1 | 17%
SMILES | Pf Dd2 growth
CC(C)CN1CCN(C(=O)C2CCCN(S(C)(=O)=O)CCC(=O)NCC2)CC1 (stereo not given) | -3%
c1ccc(-c2cc(CC3(NCC4CC4)COC3)no2)nc1 | -3%[44.1 µM]
Cc1nnc(N2CCC(CO)(CN3CCCC3)CC2)c2ccccc12 | i
COc1cccc(-c2noc(CC3CCN(C(=O)COc4cccc(C)c4)CC3)n2)c1 | -28%
CC1CCN(C(=O)CSc2c3c(nc4cc(Cl)ccc24)CCCC3)CC1 | -24%
O[C@@H]1C[C@@H](c2nc(-c3ccccc3)no2)N(Cc2cccc(OC(F)(F)F)c2)C1 | i
CCC(CC)n1c(=O)n(C[C@@H](O)CO)c2cc(C(=O)O)cnc21 | -5%
COc1ccc(C[C@H](NC(=O)[C@@H]2C[C@H](NC(=O)Nc3cccc(OC)c3)CN2C(=O)c2cccn2C)C(N)=O)cc1 | -2%
OCC1(Cc2ccccc2Cl)CCN(Cc2cc3ccccc3o2)CC1 | 8.9µM*
COc1ccc(NC(=O)Cn2c(N3CCC(C)CC3)nc(C)cc2=O)cc1 | -21%
Cc1cccc(Oc2coc3cc(OCC(=O)NC4CCCCC4)ccc3c2=O)c1 | 10µM*
CCCCNC(=O)CN1C(=O)NC(c2ccc(OCC)cc2)C2=C1COC2=O (stereo not given) | -17%
CN1CCCCCCN(C(=O)C2CC2)[C@H]2CCC[C@H]2C1=O | -1%
CN1c2cc(C(=O)Nc3ccc(OC(F)(F)F)cc3)ccc2C(=O)N2CCCC21 (stereo not given) | i
CCS(=O)(=O)N1CCCC(Cc2ncc(C)n2C(C)C)C1 (stereo not given) | i
CCCCN(C)CCNC(=O)Cn1ncc2c([nH]c3ccccc32)c1=O | -4%
Cc1cc(C)c(NC(=O)Cn2cccc2-c2nc(-c3ccc4c(c3)OCO4)no2)c(C)c1 | 11%
CC(C)CNC(=O)CC(c1cccc(F)c1)c1cn(C)c2ccccc12 (stereo not given) | -24%
